High-throughput results: PubChem, National Center for Advancing Translational Sciences (NCATS)
A selection: hits, their analogues and other compounds. The true share with any hit is near 6.9%.
KB-V1 MDR tox: kills drug-selected multidrug resistant KB-V1 cells; KB-V1 MDR cells viability, CellTiter-Glo, 72 h; Potency, µM (titrated, usually from 46.1 µM), most hits filed as cytotoxic; 3.4% of 400,000 active; AID 1347076; note: potency is the fitted concentration of half-maximal effect; % is set by controls: 0 for no effect and ±100 for the full control effect; nearly all actives have a fitted effect of over 60% in size
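KB-V1 MDR subline cells in DMEM (phenol-red free, 10% FBS) exposed to compounds in qHTS concentration series for 72 h at 37 degrees C. Viability read by CellTiter-Glo luminescence; concentration-effect curves fitted after normalization and correction.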
KB-3-1 cytotox: KB-3-1 parental cell cytotoxicity. KB-3-1 viability, CellTiter-Glo ATP luminescence, 72 h. Potency, µM (titrated, usually from 46.1 µM), usual class: cytotoxic. 1.4% of 400,000 active; note: potency is the fitted concentration of half-maximal effect; % is set by controls: 0 for no effect and ±100 for the full control effect; nearly all actives have a fitted effect of over 60% in size
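Here the drug-naive KB-3-1 line serves as comparator for MDR sub-line selectivity; cells received compound titrations, 72 h at 37 °C, then CellTiter-Glo readout.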
MCF10A rereplic: induces DNA re-replication in MCF 10a normal breast cells. 2.9% of 350,000 active. Potency, µM (top dose mostly 46.1 µM), without a hit: at the top dose activity, positive = re-replication, actives largely listed as activators. MCF 10A DNA re-replication, Hoechst nuclear intensity, 48 h. AID 624296; note: potency is the fitted concentration of half-maximal effect; % of control where 0% means no effect; nearly all actives have a fitted effect of over 50% in size
Giardia killer: kills Giardia lamblia; AID 540267; activity change, % at 7.66 µM, hits read low; 0.15% of 340,000 active; Giardia lamblia trophozoite viability; in the data active = activity change below about -80%; inconclusive = between about -30% and that limit;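 note: parasites exposed to compound for two days anaerobically before the ATP read; % is set by controls: 0 for no effect and ±100 for the full control effect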
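Each well holds 100 Giardia trophozoites and compound. After two days (48 hrs) at 37 deg C in anaerobic conditions, ATP is quantified by luminescence.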
SW480 rerep: inducers of DNA re-replication in SW480 colon cancer cells | SW480 DNA re-replication, Hoechst DNA content imaging, 48 h | Potency, µM (series often up to 46.1 µM), for the others: top-dose re-replication activation, usual class: activators | 1.8% of 340,000 active; note: potency is the fitted concentration of half-maximal effect; % of control where 0% means no effect; nearly all actives have a fitted effect of over 55% in size
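Compounds, transferred as 23 nL by pin tool, were incubated with cells for 48 hr; DNA content per nucleus was then quantified by Hoechst staining and fluorescence plate imaging.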
ASM inhibitor: inhibitors of human secretory acid sphingomyelinase. Potency, µM (highest dose often 57.5 µM), for inactives: at the highest dose activity change, negative = inhibition, actives largely listed as inhibitors. P17405. AID 504937. placental ASM, HMU-PC fluorogenic substrate, 60 min. 0.006% of 340,000 active; note: potency is the fitted concentration of half-maximal effect
Target sequence (P17405 47-631 limits assumed): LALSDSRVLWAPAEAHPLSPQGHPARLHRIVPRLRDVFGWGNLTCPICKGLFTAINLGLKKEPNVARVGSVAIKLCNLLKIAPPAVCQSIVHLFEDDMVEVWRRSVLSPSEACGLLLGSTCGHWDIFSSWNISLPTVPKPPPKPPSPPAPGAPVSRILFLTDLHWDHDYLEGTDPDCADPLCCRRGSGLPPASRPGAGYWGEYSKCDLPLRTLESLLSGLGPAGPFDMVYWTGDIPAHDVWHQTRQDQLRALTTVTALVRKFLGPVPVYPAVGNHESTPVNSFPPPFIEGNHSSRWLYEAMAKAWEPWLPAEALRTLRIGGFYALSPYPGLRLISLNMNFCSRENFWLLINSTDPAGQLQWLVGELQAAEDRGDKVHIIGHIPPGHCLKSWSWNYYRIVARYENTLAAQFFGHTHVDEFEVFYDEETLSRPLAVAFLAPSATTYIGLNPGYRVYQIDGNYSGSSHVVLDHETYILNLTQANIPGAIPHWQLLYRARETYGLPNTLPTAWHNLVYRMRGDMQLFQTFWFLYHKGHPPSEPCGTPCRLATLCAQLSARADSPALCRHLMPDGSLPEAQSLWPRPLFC
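qHTS format. ASM enzyme prepared from human placenta hydrolyses the fluorogenic substrate HMU-PC0 (9 uM final) over 60 min at 37 °C after a 10 min compound preincubation.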
* = called active by the depositor; [ ] = another dose, or the depositor's remark. Unless noted, calls come from the whole dose curve; as a rule, active = well fitted curve in the direction sought with a large enough effect; inconclusive = small, poorly fitted or top-dose-only effect, or another doubt; inactive = no such curve, though single readings can be large; an effect the other way counts as inactive or inconclusive.

What do the screens show for `CC(C)c1ccccc1NC(=O)Cn1cnc2c1c(=O)n(C)c(=O)n2C`?
KB-V1 MDR tox: inactive; KB-3-1 cytotox: inactive

What do the screens show for `COc1ccc2nc3ccccc3[n+]([O-])c2c1`?
KB-V1 MDR tox: inactive; KB-3-1 cytotox: inactive; MCF10A rereplic: 0%; Giardia killer: 7; SW480 rerep: 0%; ASM inhibitor: 357%

What do the screens show for `CC1CCCN(CCCNC(=O)c2cc3c(s2)-c2ccccc2OC3)C1` (centres undefined)?
KB-V1 MDR tox: inactive; KB-3-1 cytotox: inconclusive; MCF10A rereplic: inconclusive; Giardia killer: -20; SW480 rerep: inconclusive; ASM inhibitor: inactive

Results for NCCCn1c(C(=O)c2cc(Cl)c(N)c(Cl)c2)c2ccc([N+](=O)[O-])cc2[n+]1[O-] ?
KB-V1 MDR tox: inactive; KB-3-1 cytotox: inconclusive; MCF10A rereplic: 71%; Giardia killer: inconclusive; SW480 rerep: 1µM*; ASM inhibitor: -20%

Results for O=C(Nc1ccc(S(=O)(=O)N2CCOCC2)cc1)c1ccc([N+](=O)[O-])o1 ?
KB-V1 MDR tox: inconclusive; KB-3-1 cytotox: inconclusive; MCF10A rereplic: inconclusive; Giardia killer: -83*; SW480 rerep: -9%; ASM inhibitor: -3%

How did Cc1nc([N+](=O)[O-])cn1-c1nc2ccccn2c1[N+](=O)[O-] do in these assays?
KB-V1 MDR tox: inactive; KB-3-1 cytotox: inactive; MCF10A rereplic: 0%; Giardia killer: -88*; SW480 rerep: 2%; ASM inhibitor: -1%

Results for COc1ccc(Cc2nnc(NC(=O)c3ccc(F)cc3)s2)cc1OC ?
KB-V1 MDR tox: inactive; KB-3-1 cytotox: inactive; MCF10A rereplic: -3%; Giardia killer: 8; SW480 rerep: -1%; ASM inhibitor: 6%

Results for CC1Cc2ccccc2N1C(=O)CSc1nc2c(c(=O)n(C)c(=O)n2C)n1Cc1ccc(F)cc1 (centres undefined) ?
KB-V1 MDR tox: 1.8µM*; KB-3-1 cytotox: inactive; MCF10A rereplic: 0%; Giardia killer: 3; SW480 rerep: -4%; ASM inhibitor: -1%

Results for Cc1ccc(S(=O)(=O)Oc2ccccc2-c2ccccc2)cc1 ?
KB-V1 MDR tox: inconclusive; KB-3-1 cytotox: inconclusive; MCF10A rereplic: 12µM*; Giardia killer: -15; SW480 rerep: 12µM*; ASM inhibitor: -9%

How did OC(CNC1CCCCCC1)COc1cccc2ccccc12 (centres undefined) do in these assays?
KB-V1 MDR tox: 21µM*; KB-3-1 cytotox: inconclusive; MCF10A rereplic: 26%; Giardia killer: -2; SW480 rerep: 18µM*; ASM inhibitor: -3%

How did Cc1cc(NS(=O)(=O)c2ccc(NC(=S)NC(=O)c3cccnc3)cc2)no1 do in these assays?
KB-V1 MDR tox: inactive; KB-3-1 cytotox: inactive; MCF10A rereplic: -9%; Giardia killer: -9; SW480 rerep: 3.3µM*; ASM inhibitor: 0%

How did COc1cccc(/C=N/NC(=O)c2c(C)nc3ccc(Br)cn23)c1O do in these assays?
KB-V1 MDR tox: inactive; KB-3-1 cytotox: inconclusive; MCF10A rereplic: -12%; Giardia killer: 10; SW480 rerep: 0.65µM*; ASM inhibitor: -8%

Results for COc1cc2nc(SCc3ccc(C(F)(F)F)cc3)n(Cc3cccs3)c(=N)c2cc1OC ?
KB-V1 MDR tox: inactive; KB-3-1 cytotox: inactive; MCF10A rereplic: -1%; Giardia killer: -24; SW480 rerep: -22%; ASM inhibitor: -1%

What do the screens show for `Cc1cccc(N2CCN(C(=O)CCc3c(C)nc4ncnn4c3C)CC2)c1C`?
KB-V1 MDR tox: inactive; KB-3-1 cytotox: inactive

What do the screens show for `CCOC(=O)C1=C(C)N=c2s/c(=C\c3ccc(OCC(=O)O)c(OC)c3)c(=O)n2C1c1ccc(OC)cc1` (centres undefined)?
KB-V1 MDR tox: inactive; KB-3-1 cytotox: inactive; MCF10A rereplic: 23µM*; Giardia killer: -21; SW480 rerep: -1%; ASM inhibitor: -16%

What do the screens show for `CC1CCCCN1CCCNC(=O)c1sc2ncccc2c1-n1cccc1` (centres undefined)?
KB-V1 MDR tox: inactive; KB-3-1 cytotox: inactive

Results for Cc1cccc(C)c1NC(=O)c1cc2sccc2n1Cc1ccc(F)cc1 ?
KB-V1 MDR tox: inactive; KB-3-1 cytotox: inactive

Results for Cc1ccc(C)c(-n2c(CCC(=O)O)ccc2-c2ccc(Cl)cc2)c1 ?
KB-V1 MDR tox: inactive; KB-3-1 cytotox: inactive

Results for CCc1ccc(N2CC(C(=O)Nc3ccc(OC)c(S(=O)(=O)N4CCOCC4)c3)CC2=O)cc1 (centres undefined) ?
KB-V1 MDR tox: inactive; KB-3-1 cytotox: inactive

Results for O=C(Nc1ccc2ccccc2c1)Nc1nnc(-c2ccc(Cl)cc2)s1 ?
KB-V1 MDR tox: inactive; KB-3-1 cytotox: inactive

How did COc1ccc(C(=O)COC(=O)c2cccc(NC(=O)c3ccc(OC)c(OC)c3)c2)cc1 do in these assays?
KB-V1 MDR tox: inactive; KB-3-1 cytotox: inactive

Results for Cc1nc(SCC(=O)c2cc3ccccc3oc2=O)c(C#N)c(-c2cccs2)c1C(=O)Nc1ccccc1 ?
KB-V1 MDR tox: inactive; KB-3-1 cytotox: inactive; MCF10A rereplic: 11%; Giardia killer: -16; SW480 rerep: inconclusive; ASM inhibitor: 31%

Results for CC(=O)Nc1ccc2nc(-c3cc(C)ccc3C)[nH]c2c1 ?
KB-V1 MDR tox: 16µM*; KB-3-1 cytotox: inconclusive

How did Cc1ccc(C)c(S(=O)(=O)N2CCN(Cc3cc4c(cc3O)OCO4)CC2)c1 do in these assays?
KB-V1 MDR tox: inactive; KB-3-1 cytotox: inactive; MCF10A rereplic: 3%; Giardia killer: 0; SW480 rerep: 12%; ASM inhibitor: 3%

What do the screens show for `COC(=O)CSc1nc2c(c(-c3ccc(O)cc3)c1C#N)CCCC2`?
KB-V1 MDR tox: inactive; KB-3-1 cytotox: inactive; MCF10A rereplic: 18µM*; Giardia killer: -14; SW480 rerep: inconclusive; ASM inhibitor: -5%

Results for CCN1C=C(Cc2ccccc2C)C2=C(C1)C(c1ccccc1C)C(C#N)=C(N)O2 (centres undefined) ?
KB-V1 MDR tox: 21µM*; KB-3-1 cytotox: inconclusive; MCF10A rereplic: inconclusive; Giardia killer: -19; SW480 rerep: inconclusive; ASM inhibitor: 40%

Results for CCOCCn1ccc2c(OCC(=O)NCc3ccc(F)cc3)cccc2c1=O ?
KB-V1 MDR tox: inactive; KB-3-1 cytotox: inactive

How did O=C(NC[C@@H](O)CO)c1c(I)c(C(=O)NC[C@@H](O)CO)c(I)c(N(CCO)C(=O)CO)c1I do in these assays?
MCF10A rereplic: -2%[20.6 µM]; SW480 rerep: -5%[20.6 µM]
